SMN2 splice up: increases expression of the SMN2 splice variant. HEK293 SMN2-luciferase splicing reporter, luminescence, 30-36 h. 210,000 tested, 2.8% active. Potency, µM (titrated, usually from 46.1 µM), inactives show at the highest dose activity change, positive = activation, most hits filed as activators. AID 1458; note: % of control where 0% means no effect; nearly all actives have a fitted effect of over 55% in size
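HEK293 cells carry an SMN2 minigene-luciferase reporter in which exon 7 inclusion puts luciferase in frame. Cells were seeded at 2000 cells/well, attached for 10-12 hours, then exposed to compounds for 30-36 hours at 37C before ONE-Glo luminescence.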
NPC1 prom act: NPC1 promoter activation | Huh7 NPC1 promoter luciferase reporter, 24 h | Potency, µM (top dose mostly 9.22 µM), for inactives: at the highest dose activation, most hits filed as activators | 320,000 tested, 2.4% active | AID 485313; note: % of control where 0% means no effect; nearly all actives have a fitted effect of over 60% in size
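Stable NPC1-promoter luciferase Huh7 line; cpd (DMSO) 24 h, 37 °C, 5% CO2; Amplite luciferase reagent 10 min RT; luminescence readout. qHTS format.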
ELG1 genotoxic: genotoxicity induction in ELG1-luciferase HEK293T cells; HEK293T ELG1-luciferase reporter, luminescence, 16 h; Potency, µM (series often up to 46 µM), inactives show at the highest dose activity change, positive = activation, hits mostly activators; 330,000 tested, 1.3% active; AID 504466; note: % of control where 0% means no effect; nearly all actives have a fitted effect of over 60% in size
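Reporter readout depends on ELG1 protein level, which increases with genetic stress. After 16 hr compound exposure at 37 °C, luciferase activity was quantified using ONE-Glo.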
FLuc counter: counter-screen for miR-21 project: firefly luciferase inhibitors or activators; P08659; 360,000 tested, 6.9% active; purified FLuc, Km substrates, luminescence inhibition; Potency, µM (doses to about 57.5 µM), for the others: top-dose activity change, negative = inhibition, most hits filed as inhibitors;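 note: plate controls were vehicle for no effect and reference inhibitor for full effect; nearly all actives have a fitted effect of over 55% in size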
Target sequence (P08659 whole entry, looked up): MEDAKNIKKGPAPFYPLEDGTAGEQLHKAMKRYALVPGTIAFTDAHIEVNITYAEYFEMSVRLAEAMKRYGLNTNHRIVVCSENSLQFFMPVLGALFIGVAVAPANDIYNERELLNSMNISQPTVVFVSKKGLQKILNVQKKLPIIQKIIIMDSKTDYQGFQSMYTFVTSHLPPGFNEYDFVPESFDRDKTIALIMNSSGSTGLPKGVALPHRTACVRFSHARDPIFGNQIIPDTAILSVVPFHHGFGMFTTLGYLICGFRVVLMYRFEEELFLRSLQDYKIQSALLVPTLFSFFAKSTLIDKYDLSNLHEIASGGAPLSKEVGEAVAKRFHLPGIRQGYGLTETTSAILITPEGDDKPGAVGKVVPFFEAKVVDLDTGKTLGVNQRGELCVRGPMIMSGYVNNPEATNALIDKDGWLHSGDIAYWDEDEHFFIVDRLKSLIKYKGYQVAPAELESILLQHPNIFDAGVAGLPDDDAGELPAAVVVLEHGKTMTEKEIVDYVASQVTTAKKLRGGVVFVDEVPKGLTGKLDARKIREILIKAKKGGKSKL
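Purified P. pyralis luciferase (10nM final) with 10uM D-luciferin and 10uM ATP (Km levels) in 50mM Tris acetate pH 7.5, 10mM Mg acetate, 0.01% Tween-20, 0.05% BSA; qHTS 6-point titration, ~60 µM downward; luminescence read.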
ELG1 DNA repair: inhibitors of ELG1-dependent DNA repair in HEK293T cells; HEK293T ELG1-luciferase reporter, luminescence, 16 h; DNA damage induced by 5-fluorouridine; Potency, µM (series often up to 46.1 µM), for the others: at the top dose activity change, negative = inhibition, usual class: inhibitors; 330,000 tested, 2.3% active; AID 504467; note: % is set by controls: 0 for no effect and ±100 for the full control effect; nearly all actives have a fitted effect of over 55% in size
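Reporter activity after DNA damage by 5-fluorouridine is monitored. Compound-treated cells incubate 16 hr at 37 °C, then ONE-Glo is added for 30 min before luminescence reading.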
Rab9 promoter act: Rab9 promoter activation; AID 485297; Huh7 Rab9 promoter-luciferase reporter, luminescence, 24 h; 320,000 tested, 2.8% active; Potency, µM (doses to about 9.22 µM), for the others: top-dose activation, negative = inhibition, usual class: activators; note: % of control where 0% means no effect; nearly all actives have a fitted effect of over 60% in size
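Cell-based reporter: Huh7 stable for Rab9 promoter-driven luciferase, plated in reduced-serum medium with 10% FBS at 1500 cells/well, compound-treated 24 h at 37 °C, luminescence read after 10 min reagent.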
Starred values were filed as active, the others as inactive; ? = inconclusive; . = no result given; [ ] = remark or other dose. Shown are actives, neighbours in structure and some others; about 9.3% of the full set was active somewhere. Calls come from the whole dose curve; as a rule, active = well fitted curve in the direction sought with a large enough effect; inconclusive = small, poorly fitted or top-dose-only effect, or another doubt; inactive = no such curve, though single readings can be large; an effect the other way counts as inactive or inconclusive. Potency is the fitted concentration of half-maximal effect.

SMILES	SMN2 splice up	NPC1 prom act	ELG1 genotoxic	FLuc counter	ELG1 DNA repair	Rab9 promoter act
COc1cc(-c2nc(C(=O)NC3CCCCC3)cc3c2[nH]c2ccccc23)cc(OC)c1OC	.	-4.7%	-3.6%	1.6%	5.8µM*	-10.5%
COc1ncccc1-c1nnn(-c2ccc(C)cc2)n1	.	3.16µM*	9.2µM*	4.26µM*	?	3.16µM*
CNC(=O)COc1coc(CN2CCN(c3ccc(OC)cc3)CC2)cc1=O	.	3.1%	-1.2%	3.1%	0.6%	0.4%
CC(C)=CC(=O)NCCc1ccccc1	12.6µM*	.	.	13.5µM*	.	.
O=C(Nc1ccccc1)N1CCC(c2ccccc2)C1 (stereo unspecified)	17.8µM*	1.58µM*	?	12µM*	?	1.78µM*
Cc1cccc(Cn2cccc2CNS(=O)(=O)c2ccc(Br)cc2)c1	.	.	.	-14.0%	.	.
COc1ccc2c(c1)CCc1c(C(=O)N3CCOCC3)noc1-2	12.6µM*	3.98µM*	11.6µM*	10.7µM*	?	3.16µM*
O=C(Nc1cccnc1)c1cc(-c2ccc(Cl)cc2)on1	18.0%	-2.1%	8.9%	1.51µM*	5.8%	2.2%
O=C(Nc1cccc(OC(=O)c2ccco2)c1)c1ccco1	0.4%	2.1%	12.9%	-5.8%	?	-1.2%
Cc1n[nH]c(C)c1S(=O)(=O)NCCc1ccc(Cl)cc1	-7.1%	0.2%	-0.3%	4.5%	7.2%	-5.3%
COc1ccccc1OCC(=O)NCc1n[nH]c(=O)c2ccccc12	.	3.1%	2.8%	-0.7%	12.3%	0.5%
CC(=O)c1c(C)[nH]c(C(=O)OCC(=O)N2CCN(S(=O)(=O)c3ccc(C)cc3C)CC2)c1C	-37.4%	-1.3%	-15.3%	1.7%	18.4µM*	-0.3%
Nc1ccc(-c2nc3c(ccc4ccccc43)[nH]2)cc1	.	?	?	2.39µM*	?	?
O=C(Nc1ccccn1)c1ccc(NC(=O)c2ccco2)cc1	12.6µM*	2.24µM*	?	10.7µM*	?	2.24µM*
Cc1ccc(C(C)C)c(OCC(=O)Nc2ccc3c(c2)nc(CN2CCCC2)n3C)c1	-14.2%	-3.3%	-13.4%	0.2%	13µM*	29.1%
O=C(CNCc1ccccc1Cl)Nc1ccc2c(c1)OCCO2	.	3.16µM*	?	21.3µM*	?	2.82µM*
Cc1cc(NC(=O)c2ccc(Cl)cc2)ccc1NC(=O)c1ccccc1Cl	.	4.1%	-6.0%	12µM*	4.6%	15.8%
COc1ccc(/C=C/C(=O)Nc2ccc(C(N)=O)cc2)cc1OC	.	-0.6%	0.2%	-17.6%	0.0%	1.7%
Cc1ccc(C(=O)OCC(=O)NCc2ccco2)cc1S(=O)(=O)N1CCOCC1	.	0.1%	1.0%	2.5%	5.5%	0.6%
CC1=C(C#N)C(NC(=O)C(C)(C)C)(C(F)(F)F)C(=O)N1 (stereo unspecified)	-8.2%	1.3%	0.8%	5.3%	-3.9%	-1.8%
O=C(NCc1cccc(Cl)c1)c1ccc(CS(=O)Cc2ccc(Cl)cc2)o1 (stereo unspecified)	.	1.9%	-12.6%	1.4%	13µM*	3.7%
CCc1cccc(C)c1Nc1nn2c(=O)c3ccccc3nc2s1	.	.	.	-0.7%	.	.
Oc1ccc(/C=C/c2ccc3cccc(O)c3n2)cc1Br	.	15.6%	18.3µM*	16.9µM*	?	29.1%
CCN(CC)S(=O)(=O)c1ccc(N2CCN(c3ccccc3O)CC2)nc1	.	-0.1%	-24.1%	1.0%	-19.8%	-1.8%
Cc1cccc(N2CCN(C(=O)Cn3ncc4c5ccccc5n(C)c4c3=O)CC2)c1C	-4.8%	.	.	-3.2%	.	.
SMILES	SMN2 splice up	NPC1 prom act	ELG1 genotoxic	FLuc counter	ELG1 DNA repair	Rab9 promoter act
COc1ccc(NC(=O)CSC2=Nc3ccccc3C3=NC(CCC(=O)NCCc4ccccc4)C(=O)N23)cc1 (stereo unspecified)	.	.	.	-6.9%	.	.
COC(=O)C1CCN(C(=O)C23CCC(C)(C(=O)O2)C3(C)C)CC1 (stereo unspecified)	-2.2%	1.8%	-0.3%	0.2%	-5.7%	-4.9%
O=C(Nc1ccc(N2CCOCC2)nc1)c1cccs1	11.2µM*	?	16.4%	?	?	2.51µM*
COc1cccc(/C(C)=N/NC(=O)c2cc(-c3cccnc3)nc3ccccc23)c1	-17.0%	0.0%	0.0%	-17.6%	?	0.4%
COc1cc(/C=N/Nc2cccc3cccnc23)cc(OC)c1O	?	-2.0%	6.1%	2.69µM*	?	?
O=C(NC(=S)NCC1CCCO1)c1ccccc1Br (stereo unspecified)	2.5%	-4.2%	5.5%	0.8%	6.6%	-2.6%
COc1cccc(/C=C/C(=O)Nc2ccccc2N2CCOCC2)c1	.	0.4%	.	16.9µM*	?	9.0%
Nn1c(SCc2c(F)cccc2F)nnc1-c1ccccn1	.	2µM*	16.4µM*	13.5µM*	?	3.16µM*
Cc1nn(Cc2ccc(Cl)cc2Cl)c(C)c1NC(=O)CCl	-61.0%	-19.3%	-12.2%	-2.0%	14.6µM*	-39.5%
C(=N\n1cnnc1)/c1ccc(OCc2ccccc2)cc1	-26.2%	-0.2%	?	?	?	7.6%
O=C1CCCC/C1=C\Nc1ccc(Cl)cn1	?	?	?	16.9µM*	?	?
COc1ccc(-c2cc3cc(OC)c(OC)cc3cn2)cc1	.	.	13.4%	.	?	.
CN(C(=O)COC(=O)c1cccc(F)c1)c1ccccc1	.	-2.7%	10.0%	-10.5%	13.2%	-0.3%
O=C(CSc1nnnn1C1CCCCC1)N1CCOCC1	7.0%	-2.2%	4.4%	5.4%	-1.2%	-3.2%
COc1ccccc1NC(=S)N(CCN(C)C)C(C)c1ccncc1 (stereo unspecified)	.	-4.7%	2.5%	-0.7%	-2.6%	-2.6%
Cc1cccc(Oc2ccc(NC(=O)c3ccccc3C(=O)O)cc2)c1C	-13.8%	-0.3%	-1.5%	19µM*	?	-1.7%
O=C(NCc1n[nH]c(=S)n1-c1ccc([N+](=O)[O-])cc1)c1ccc(S(=O)(=O)N2CCOCC2)cc1	1.2%	-0.1%	-0.7%	2.1%	-0.8%	-3.8%
Cc1ccc(NC(=O)c2ccc3c(c2)OCCO3)cc1S(=O)(=O)Nc1cccc(Cl)c1	.	12.7%	-4.4%	16.9µM*	?	15.8%

Screens (PubChem)
